# What was measured:
# Experiment in all cases: PBM binding z-score (relative to random genomic background probes); higher = stronger binding; sequences stand for … in GC…GCGATTGACAGCGTAGAATGAAGG
# [1] = tested on: RARb homodimer (NR concentration 270 nM)
# Outline: (§1)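 Binding z-scores were set against random background probes. The data came from custom Agilent 4×180K protein-binding microarrays carrying double-stranded probes with 34-nt variable regions, incubated 1 h with ligand-free nuclear receptor dimers. Partner-specific antibodies detected binding, and scanned fluorescence was regression-normalized.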
# [2] = tested on: RARg:RXRa (NR concentration 270 nM, RXRa partner concentration 90 nM)
# Outline: as §1
# [3] = tested on: RARg homodimer (NR concentration 270 nM)
# Outline: as §1
# [4] = tested on: RXRa DBDmut IVT, anti-RXR (DBD mutation: RXRa K156A/R161A, NR concentration 90 nM)
# Outline: as §1
# [5] = tested on: RXRa homodimer (NR concentration 180 nM)
# Outline: as §1
# [6] = tested on: THRa:RXRa (NR concentration 90 nM, RXRa partner concentration 90 nM)
# Outline: as §1
# [7] = tested on: THRa homodimer (NR concentration 90 nM)
# Outline: as §1
# [8] = tested on: VDR homodimer (NR concentration 270 nM)
# Outline: as §1
Sequence,PBM binding z-score [1],PBM binding z-score [2],PBM binding z-score [3],PBM binding z-score [4],PBM binding z-score [5],PBM binding z-score [6],PBM binding z-score [7],PBM binding z-score [8]
CGAACGAGGGCATGAGTTGATATCAAATGCCGAT,0.794,1.37,1.81,2.39,0.883,1.14,-0.157,2.28
GCTATTAGTTGAAAGGTCAACCGAATGATTCTCG,5.01,6.07,5.57,1.88,7.11,3.83,1.41,2.06
TGAATGAGCTTAAAGATCAGGGAACGTGGCGTCG,-0.993,-0.123,-0.307,-1.41,0.0598,-0.475,-0.628,-0.391
ATCACTAGGTAAAGTTCAGTGAAAGATCGATAGA,2.57,2.32,2.39,1.44,1.55,1.24,0.158,2.29
ACTCGGAGGACAAAGTTCAGAGCTACGCCAGTGA,2.84,3.2,2.63,2.1,1.63,1.71,-0.296,2.54
TCAGACAGGTGAAGGTAATTCAGGTACGCAGTCG,0.916,0.717,0.626,1.5,1.08,1.81,0.574,0.38
GATACAGGGTCAGCTAGAGGCCTGAGTATGGAAA,2.73,4.73,4.64,1.14,4.29,2.49,0.0158,0.311
TCTTCTAGATCAAAGGTTAAGAAAGCCGAAGCCT,1.54,1.99,1.03,0.838,2.95,1.51,-0.597,0.119
TCATGTAGATCAAGCAGGTTAAGAAAGCCTGAGT,0.058,0.118,0.0856,0.962,0.48,0.397,-0.412,0.0758
AGCATGAGGTTATTAAGATCAGGGAATTGCGGTC,0.785,1.38,1.03,1.99,1.77,2.19,0.867,1.59
TCGAGTAGGCTAGTCGGGGCATTCAGCCAACATA,-0.562,-0.554,-0.738,-0.313,-0.347,-0.266,-0.771,-0.582
CTCGAAAGGTCGTGCTCAGGTGAGCATACCAAAC,2.63,5.53,4.45,2.21,5.55,4.12,1.23,0.533
GCATATAGGTAATACAAAGTGAAAGTCCGATTGT,-0.658,0.129,0.264,0.278,0.0953,0.0465,-0.756,-0.321
CATATAGGGTCAGCTAGGCCAGAGTAGGGACGGC,3.33,4.41,4.49,1.48,4.2,3.37,1.12,1.02
CCTAGTTGGTCAGGAGGTAACACACCGGATATGA,1.01,0.732,0.881,-0.282,0.455,0.766,0.712,0.75
TTGCCTAGGTCATTCAGGGGCCAGTATAGAAAGC,3.3,6.09,4.46,2.14,2.76,3.48,0.747,1.75
AGAACGAGGGCAATGAGATGATAGCACGGGTGGC,0.913,0.982,1.72,1.59,0.713,0.651,0.199,0.718
CCTCGGAGGGCAGAAGGTCAGAGCTGTCCGCTTT,3.76,4.71,4.01,-0.118,2.82,1.47,-0.593,-0.355
ATAACGAGGGCAATGAGTTGATAGCACGGGTGGC,0.877,1.46,1.73,1.84,1.07,0.969,-0.389,3.01

Sequence,PBM binding z-score [1],PBM binding z-score [2],PBM binding z-score [3],PBM binding z-score [4],PBM binding z-score [5],PBM binding z-score [6],PBM binding z-score [7],PBM binding z-score [8]
CGTCCAAGGTCATGGTCAGTGAAAGAGACTCGAA,4.01,6.19,6.11,3.84,5.98,3.92,2.89,2.52
CGAACGAGGTCAAGGACAGTGAATCTCCGCACGC,4.19,6.33,6.59,4.23,7.03,4.43,3.19,3.5
CCCACTGGGCCATCAGGTCATTGATATCAACGTT,2.77,2.09,1.65,-0.268,1.3,3.22,3.16,1.66
CGTACTGGGCCAAGGTCATTGATCAGTCAAAGCA,3.36,3.89,3.26,1.57,3.05,3.42,2.56,3.55
ATATGTAGGTTACATCCGGATCATTCAGGCTATG,0.614,1.02,1.25,0.718,1.24,1.3,0.394,0.331
CCGAGTACGTTATGGGGCATTCAGGCAACGGTGA,0.358,-0.121,-0.0152,3,-0.121,0.188,-0.521,1.4
TAGCCTAGGTCACTCAGGGGCCAGTATAGAAAGC,3.61,5.91,5.25,0.581,2.94,3.17,0.528,0.664
ATATATAGGTTACATCCGGGTCATTCAGGCTATG,3.34,4.2,2.64,1.57,3.51,4.03,2.74,3.65
GCTCGGAGGACAAGGTTAGAGCTTTGTCCGTAGA,0.733,0.376,1.01,-0.384,0.102,1.28,-0.0516,-0.796
GGAACGAGGGCAAGTTGATAACAGAGTTTGATGG,1.22,1.6,2.06,2.29,0.775,1.13,0.176,1.74
GCTCGGAGGCCAAGGTCAGAGCTTTGTCCGTAGA,3.1,2.72,3.69,0.649,1.93,2.64,1.27,0.281
TCATATAGGTAAAAGTTGAAAGTCGGTGTGGTAA,0.645,0.703,0.395,1.69,1.83,0.586,-0.0355,0.425
ATATGTAAGTTAAGGGTCATTCAGGTTGGTTCGC,3.8,3.97,3.2,2.13,4.89,3.5,1.55,4.67
CAAACTGGGTCACCGGAAGGTCAAAGTCCGCATG,5.45,8.27,7.08,0.907,6.37,4.2,1.61,2.92
CGAACTAGGTCAGAACACGACAGTGAAGGATGAT,1.84,2.55,3.06,0.593,1.39,1.31,0.186,-0.122
AAACCAAGGTGATCGTGAGGTCGTTGATACTAAC,1.41,2.02,0.373,0.896,1.55,3.5,2.46,2.81
CCTTACGGGTCACTGACAGGTTATAGCTTTTGGA,3.45,5.62,4.37,1.64,4.7,2.82,0.24,0.718
AATACAGGGTCATCGTAGGCCCGAGTACGCACAG,3.43,5.52,5.24,3.34,6.9,3.72,1.41,3.29
CGACCAAGGTCAGAGAGGTCAGTGAATGCCGAGT,5.37,6.34,7.04,3.34,5.82,4.15,2.11,5.63

Sequence,PBM binding z-score [1],PBM binding z-score [2],PBM binding z-score [3],PBM binding z-score [4],PBM binding z-score [5],PBM binding z-score [6],PBM binding z-score [7],PBM binding z-score [8]
CGAACGAGGGCATGAGTTCATAGCAAATGCCGAT,2.53,3.42,2.88,3.85,3.03,2.73,0.469,6.18
TATACAGGGTCAAAGCCCAGAGTACGAATGTCGA,2.97,5.26,4.63,3.03,5.9,3.23,0.46,2.85
TATACAGGGTCAAATGCCAGAGTACGAATGTCGA,3.11,5.88,4.98,3.42,6.54,3.6,0.982,3.62
AGTCAAAGTTCACTAGGTAACTTAAGATTCAGCT,3.53,4.86,5.58,4.13,3.94,2.03,0.269,3.85
GCTAGATGGTCAGTAAAAGGTCACACACCGGTCG,5.31,5.52,4.87,0.182,5.18,3.69,1.89,1.57
TCATATAGGTAAAAGCTAGGTGAAAGTCCGATCT,0.265,0.433,0.218,1.44,0.939,1.3,0.0247,-0.0504
ACTAGCAGGCCAAGGGTCACTCGAGATTAGTCCG,3.75,3.93,4.02,0.801,4.28,2.45,0.0934,1.06
GCTGCTAGGTCAACTGACGGTCAGCTAAAGCTCG,4.31,6.76,5.94,1.64,3.33,3.21,0.993,-0.00537
ATAACAAGGTGATCGTGAGGTCGTTGATACTAAC,1.58,2.43,1.23,0.955,1.76,3.48,2.31,2.78
ATATGTATGTTAGCTGGGGTCATTCAGACTAGGC,3.35,3.62,2.31,2.11,5.39,4.27,2.96,4.67
TGTCAAAGTGCAAAGGTAACGTAAGTATCCACAC,1.33,2.55,1.78,0.968,2.55,1.94,-0.723,0.351
CGTCCATGGTCAAAGGTCAGTGAAGAGATGACGG,4.5,5.6,5.53,0.569,5.87,2.73,-0.0105,0.771
CAAACTCGGTCACCGGAAGGTCAAAGTCCGCATG,5.22,6.88,6.29,1.12,4.82,3.44,1.59,2.65
TTACCAAGGTGAAAGGTCTTTGATGCACGCCTTG,1.15,1.67,0.887,-0.125,2.43,2.13,0.663,-0.219
CCAGACAGGTGATAAGGTAACTCAGCCTCGATTA,0.435,0.392,0.586,0.284,0.276,1.77,1.72,0.103
TCTTGTAGATCAAGTAGGTTAAGAAAGCCTGAGT,0.305,0.0366,-0.106,0.547,0.304,0.372,-0.238,0.191
TCTCGGAGGACACGGAGGTCAGAGCTTTCCAGAG,3.7,3.54,3.91,0.792,2.47,3.34,1.77,2
ATATGTAGGTTATCCGGTCATTCAGTTTGCGCAT,2.35,2.11,1.83,0.932,1.4,1.67,1.08,1.53
